# The list is not random: actives were taken first. Their share in the collection is about 2.4%.
# D2 ag-1: Beta-Arrestin HTS for Positive Allosteric Modulators of the Human D2 Dopamine Receptor: Agonists | D(2) dopamine receptor (Homo sapiens), P14416 | DiscoveRx PathHunter D2 beta-arrestin, luminescence, 90 min; 100% = 57 uM dopamine signal | activation, % (no concentration beside the values) | 360,000 compounds, 0.084% hits | AID 624465, 2012; in the data active means activation above about 40%; inconclusive means between about 15% and that limit
# Target sequence (P14416 whole entry, looked up): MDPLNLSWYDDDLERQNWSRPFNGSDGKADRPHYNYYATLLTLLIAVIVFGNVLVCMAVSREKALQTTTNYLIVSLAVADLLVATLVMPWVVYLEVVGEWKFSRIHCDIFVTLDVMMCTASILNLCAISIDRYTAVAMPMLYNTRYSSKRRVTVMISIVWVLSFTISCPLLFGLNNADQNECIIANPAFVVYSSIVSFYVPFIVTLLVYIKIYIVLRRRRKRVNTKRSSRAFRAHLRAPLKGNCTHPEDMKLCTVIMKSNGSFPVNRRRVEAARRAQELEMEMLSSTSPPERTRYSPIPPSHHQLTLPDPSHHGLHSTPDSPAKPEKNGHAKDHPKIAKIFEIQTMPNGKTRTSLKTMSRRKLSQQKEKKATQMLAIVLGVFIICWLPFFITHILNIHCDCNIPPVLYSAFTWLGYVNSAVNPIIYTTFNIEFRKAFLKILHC
#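 Agonist mode: compounds alone added to overnight-plated D2 PathHunter cells for 90 min at 37 C, with 57 uM final dopamine (EC100) defining full response. Beta-arrestin recruitment detected by chemiluminescent reagent, read after 1 h at ambient temperature.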
# D2 ag-2: HTS Assay for Allosteric Agonists of the Human D2 Dopamine Receptor: Primary Screen for Agonists; HEK293 T-REx D2 cells, calcium flux agonist mode; activation, % at 2 µM; 340,000 compounds, 0.53% hits;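 active means activation over 3 SD above normal in the single-dose calcium agonist read, cut at about 30% in these data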; further: 0% is about no effect
#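 Calcium-flux readout, 1 cycle/sec over 180 s following compound pin transfer, in inducible HEK293 Trex D2 cells (force-coupled); dopamine controls included. Positive calcium responses during this window marked compounds as potential agonists.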
# D2 PAM-1: Beta-Arrestin HTS for Positive Allosteric Modulators of the Human D2 Dopamine Receptor: Potentiators; D(2) dopamine receptor (Homo sapiens), P14416; AID 624464, 2012; potentiation, % (no concentration beside the values); DiscoveRx D2 beta-arrestin cells, luminescence, 90 min; 100% = 57 uM dopamine signal; 360,000 compounds, 0.23% hits; in the data active means potentiation above about 50%; inconclusive means mostly about 30% to 49%
#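 PathHunter beta-arrestin assay in DiscoveRx D2 cells. Compounds were added with an EC20 of dopamine (50 nM final) for 90 min at 37 deg C. Luminescence was read 1 h after detection reagent, with 57 uM dopamine as the EC100 control.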
# D2 PAM-2: HTS Assay for Positive Allosteric Modulators of the Human D2 Dopamine Receptor: Primary Screen for Potentiators; 340,000 compounds, 0.34% hits; AID 485347, 2010; potentiation, % at 10 µM; HEK293 T-REx D2, calcium flux, EC20 dopamine potentiation;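 active means potentiation over 3 SD above the plate norm, cut at about 30% in these data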; further: 0% is about no effect
#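 Tetracycline-induced HEK293 T-REx cells force-coupled to calcium signalling expressed D2; compounds were pin-added after a 10 s baseline, read kinetically 180 s, then an EC20 dopamine challenge followed with a further 180 s calcium read.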
# D2 antagonist: HTS Assay for Allosteric Antagonists of the Human D2 Dopamine Receptor: Primary Screen for Antagonists; D(2) dopamine receptor (Homo sapiens), P14416; HEK293 TREx D2 cells, calcium flux, dopamine EC80; inhibition, % at 10 µM; 340,000 compounds, 2% hits; AID 485344, 2010; in the data active means inhibition above about 30%; inactive means below that, where a call was filed; further: 0% is about no effect
#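 Dopamine at EC80 is the agonist stimulus; test compounds precede it by 180 s. Calcium flux read kinetically in a force-coupled, inducible HEK293 T-REx D2 cell line.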
# * marks the source's active call; other numbers are inactive results; u = inconclusive; x = no result given.
SMILES,D2 ag-1,D2 ag-2,D2 PAM-1,D2 PAM-2,D2 antagonist
O=C1CC(N2CCN(c3cccc(C(F)(F)F)c3)CC2)C(=O)N1c1ccccc1F (stereo not given),0.3,-1.4,-15.2,0.8,32.7*
Cc1cc2nc(N)sc2cc1C,-0.1,-1.1,-7.8,8.8,34.2*
Cc1cccc(NC(=O)CSc2nc3ccccc3nc2N2CCC(C)CC2)c1,x,0.0,x,8.5,x
CNCCCC1c2ccccc2C=Cc2ccccc21,2.1,2.8,-27.4,-26.3,74.8*
CCCN1C2CCCC1CC(NC(=O)c1ccc(Br)cc1)C2 (stereo not given),0.0,1.1,-15.2,-1.2,-24.8
CCOc1ccccc1NC(=O)N1CCN(S(=O)(=O)c2ccc3c(ccn3C)c2)CC1,x,-0.5,x,4.6,x
CCN(CC)c1ccc2cc(-c3nc(-c4ccc(OC)cc4)cs3)c(=O)oc2c1,u,100.6*,24.7,-19.0,71.0*
CCOC(=O)CC(NCc1ccc(OC)c(OCC)c1)c1ccc(C)cc1 (stereo not given),-0.2,-0.3,-12.9,-20.1,60.6*
COC(=O)c1cccc(-c2ccc(/C=N/N3C(=O)C4C5C=CC(C6CC56)C4C3=O)o2)c1 (stereo not given),0.0,-0.2,-5.8,-0.5,31.9*
COc1ccc(C(CNC(=O)C(C)Oc2ccc(Br)cc2)N2CCCCC2)cc1 (stereo not given),-5.0,0.6,-6.2,-22.2,78.1*
CSc1ncccc1C(=O)OCc1c(F)cccc1Cl,-3.0,1.9,7.5,30.3*,-10.5
COc1ccccc1C(CNC(=O)c1ccc(-c2ccccc2Cl)o1)N1CCCC1 (stereo not given),-2.4,1.0,-68.6,-19.8,10.9
CCS(=O)(=O)c1nc(S(=O)(=O)c2ccc(C)cc2)c(NCCCOC)s1,x,-0.2,x,1.8,x
Cc1ccc(C)c(OCCC(=O)NNC(=O)c2ccncc2)c1,-2.1,-0.6,-15.1,-0.5,43.4*
CCOc1ccccc1N1CCN(Cc2cc3c(cc2[N+](=O)[O-])OCO3)CC1,-0.4,0.7,-24.6,-15.0,59.6*
Cc1cc(N2CCN(c3ccccc3)CC2)n2ncnc2n1,-1.9,0.4,-1.9,6.2,-6.8
COc1ccccc1N(CC(O)Cn1c(C)nc2ccccc21)S(=O)(=O)c1ccccc1 (stereo not given),1.3,1.1,4.9,10.9,-11.5
c1ccc(CCNc2cnccn2)cc1,7.2,1.4,-10.9,-12.3,37.7*
O=[N+]([O-])c1cc([N+](=O)[O-])c2n[nH]c(-c3ccccc3)c2c1,4.9,0.0,8.0,2.1,0.5
O=C(Nc1cccc(F)c1)Nc1cnccn1,1.0,1.3,-9.5,10.6,-13.2
O=C(C[C@H]1C[C@@H]2c3cc(NC(=O)c4ccc5c(c4)OCO5)ccc3O[C@@H]2[C@H](CO)O1)NCc1cc(F)ccc1F,-7.9,x,-3.8,x,x
O=C(COc1ccccc1[N+](=O)[O-])N/N=C/c1ccc(O)cc1,13.0,-0.1,71.7*,12.6,3.7
CN(C(=O)c1ccc(COc2ccccc2Br)o1)c1ccccc1,2.9,-1.2,-2.0,-15.9,44.2*
c1ccc(COc2ccc(OCCCCN3CCCCC3)cc2)cc1,4.0,0.3,-43.6,-11.4,-14.8
COc1ccc(C)cc1S(=O)(=O)NCCC1=CCCCC1,-3.0,0.9,-16.9,6.9,18.2
SMILES,D2 ag-1,D2 ag-2,D2 PAM-1,D2 PAM-2,D2 antagonist
O=C(CSc1nnc(-c2ccc(Br)o2)n1Cc1ccccc1)c1ccccc1F,-4.3,0.2,-7.9,71.1*,4.3
CN(C)CCCN1c2ccccc2Sc2ccc(C(F)(F)F)cc21,3.8,1.0,-21.5,-28.5,94.9*
CS(=O)(=O)N1N=C(c2cccs2)CC1c1ccccc1 (stereo not given),-3.1,0.0,-10.3,0.3,31.8*
O=C(Nc1ncc(S(=O)(=O)c2ccc([N+](=O)[O-])cc2)s1)c1ccc2ccccc2c1,13.8,x,73.2*,x,x
CC1Cc2ccccc2N1C(=O)CN(C)CC(=O)Nc1ccc(F)cc1 (stereo not given),-4.7,0.1,-24.6,-3.3,42.5*
COc1ccc(CNC(=O)c2cccc(-n3cnc4cccnc43)c2C)cc1,x,0.3,x,-1.8,x
